Consider 67 compounds from ChEMBL document CHEMBL4513216, “Probing the Open Global Health Chemical Diversity Library for Multistage-Active Starting Points for Next-Generation Antimalarials” (ACS Infect Dis, 2020).

The structures appear in SMILES notation. The whole screen tested about 65,000 compounds, of which about 2,100 (3.2%) showed an effect of 50% or more. The median lay at about -52%. Many of the other results were omitted from the sample, so strong results are more common in it than they were.

The assay deals with Plasmodium falciparum. The assay can be described thus: Screen against P. falciparum Asexual Blood Stage (ABS), at 5uM. The class given is functional, Dd2. The following applies: tested at 5 uM.
For `CCn1ccnc1CN1CCN(CC(=O)NC(C2CC2)C2CC2)CC1`, the INHIBITION amounted to 61.4%.

For `COCCN1CCCCC12CC(=O)N(c1cccc(C#N)c1)C2` (configuration not stated), the INHIBITION is listed as -132%. The figure for `CN(C)[C@@H]1CCN(S(=O)(=O)C2CC2)[C@H]1Cc1ccccc1` is 64.9%; for `Cc1ccc2c(c1)CN(C(=O)c1cnc(C)cn1)C(CN(C)C)CO2` (configuration not stated) it is -86.1%; for `CN(C)[C@@H]1CO[C@H](CNC(=O)Nc2ccccc2)[C@H]1O` it is -60.7%. The figure for `COc1ccccc1C1(CNc2cn[nH]c(=O)c2Cl)CC1` is -7.64%; for `O=C1[C@H]2CN(c3ncccn3)C[C@H]2CN1CC1CC1` it is -51.9%; for `Cc1ccc(C(=O)N2CCC(O)(CN3CCc4ccccc4C3)C2)s1` (configuration not stated) it is -64.4%. Then `CN(C)c1nc(N)nc(CN2CCCC(c3ccccc3)CC2)n1` (configuration not stated), with 54%; and `Cc1nc(CN2CCc3nc(NC(C)C)nc(C)c3C2)cs1`, with -19.1%; and `Cc1cc(S(=O)(=O)N2CCC(N3CCC(O)C3)CC2)c(Cl)cc1Cl` (configuration not stated), with 69.3%.

Regarding `N#Cc1ccc(CN2CC3(CCCCN3c3cccnc3)CC2=O)cc1` (configuration not stated), the INHIBITION is 7.75%. With `Cc1cnn(CCNCC(O)COc2ccc(Cl)cc2)c1` (configuration not stated), the INHIBITION is recorded as -16.9%. For `OC1(CN2CCCC2)CCCN(Cc2ccc(F)cc2Cl)C1` (configuration not stated), the INHIBITION is 58.3%.

Take `Fc1ccc(CN2C[C@@H]3OCCN(CCN4CCCC4)[C@@H]3C2)cc1`: the INHIBITION is reported as -70.3%. The figure for `CC(O)CN1CCC(CNCc2ccccc2F)CC1` (configuration not stated) is -0.868%; for `Clc1cccc(Cl)c1CN(CCCN1CCOCC1)Cc1cccnc1` it is -6.41%. For the compound `COc1cccc(CNC(Cc2cccs2)c2nc(C)c(C)s2)c1OC` (configuration not stated), the INHIBITION is -80.8%.

For the compound `O=C(N1CCN(CCO)CC1)C1(O)Cc2ccccc2C1`, the INHIBITION is listed as -1.26%. Then `CN(Cc1ccco1)[C@@H]1CN(Cc2ccncc2)C[C@@H]2CCCO[C@@H]21`, with 9.86%; and `COCCOCC1(CNCc2ccc(OC)cc2)C[C@@H](O)[C@@H](O)C1` (some centres not stated), with -77.3%. Then `Cc1cc(C(=O)N2CCc3ncc(CN4CCCC4)n3CC2)no1`, with -1.1%; and `COc1ccc(-c2cn3c(n2)CO[C@@H](CNCc2nccn2C)C3)cc1`, with 21.3%. Then `Cc1cnc(CN(Cc2ccc(C#N)cc2F)C2CCN(C)C2)o1` (configuration not stated), with 12.5%; and `COc1c(CNCc2ccc(Cn3cccn3)cc2)c(C)nn1C`, with 14.8%; and `Cc1nnc(NCC2(c3ccccc3)CCC2)c(C#N)c1C`, with -32.2%.

For the compound `COc1ccc(-c2noc(CN3CCc4cncnc4C3)n2)cc1`, the INHIBITION came out at 6.71%.

Regarding `CC(C)n1c(C2CCCN(CCS(C)(=O)=O)C2)nc2ccccc21` (configuration not stated), the INHIBITION is on record as -69.9%.

Consider `CN(C(=O)Nc1ccncc1)C1CCN(c2ccccc2)C1=O` (configuration not stated), for which the INHIBITION is 51%. The figure for `Cc1cnc(C(=O)N2Cc3cc(Cl)ccc3OC3(CCOCC3)C2)cn1` is -30.5%. In the case of `Cc1cc(C)c(CNC(=O)NCCC2CCCO2)c(=O)[nH]1` (configuration not stated), the INHIBITION was 20.5%.

Turning to `Cc1n[nH]c(C)c1C1COCCN1C(=O)c1cccc(F)c1F` (configuration not stated), the INHIBITION was 49.6%. Then `CC(=O)N1[C@H](CN(C)C)C[C@@H]2CN(C(=O)c3cccn3C)CC[C@@H]21`, with 56.5%; and `NC(CC1CCCC1)c1ccccc1` (configuration not stated), with 66.7%. The figure for `CC(O)(CNC(=O)c1c(F)cccc1Cl)c1ccco1` (configuration not stated) is -45.8%. Then `O=C(NCCN1CCCCC1)c1ccn(-c2ccc(F)cc2)n1`, with 46.1%; and `COc1cccc(CC2CCCN2CCCO)c1` (configuration not stated), with -8.85%. Take `Cc1ccc(CN2CC[C@@H]3[C@@H](CO[C@H]3CN(C)C)C2)o1`: the INHIBITION is on record as -21.4%. `CCc1n[nH]c(C2CN(C(=O)c3ccnc(N(C)C)c3)CCO2)n1` (configuration not stated): the INHIBITION is given as -77.2%. The figure for `CN(Cc1noc(C(C)(C)C)n1)Cc1ccccc1N1CCCC1` is 16.2%. `COc1cc(CNCc2c(C(C)C)nn(C)c2N(C)C)ccn1`: the INHIBITION is on record as -67.4%. The figure for `CCn1ccc(-c2cc(NCCCOc3ccccc3C)nc(C)n2)n1` is -2.89%; for `Cc1nc2sccn2c1CNC1(c2ccccc2F)CCCC1` it is -5.97%; for `Cc1cc(C(=O)N(CCN(C)C)Cc2ccc(Cl)cc2)no1` it is 53.4%. The figure for `Cn1cnnc1C1CCN(C(=O)c2cc3c(s2)CCCC3)CC1` is -21.6%; for `Cc1cc(C)n(C2CN(CC(O)c3ccc4c(c3)OCO4)C2)n1` (configuration not stated) it is 43.5%; for `COCCNC(=O)c1ccc2ccc(N(C)CC3CC3)n2c1` it is 60.1%. The figure for `Cc1cccc(C)c1NC(=O)c1cccc(CN2CCCC2C)c1` (configuration not stated) is 49.8%; for `CN1CCN(C[C@H]2CC[C@@H](Cc3ccc(CN4CCCC4)cc3)O2)CC1` it is 36.4%; for `Cc1nc(C2(O)CCCNCC2)sc1CCOc1ccccc1Cl` (configuration not stated) it is 54.5%. As to `NCCn1nc(C2CCN(C(=O)CC3CCCCC3)C2)c2nccnc21` (configuration not stated), the INHIBITION was -16.3%.

`COCc1nc(N(C)C)ncc1C(=O)OC`: the INHIBITION was found to be -29.3%. Consider `CC(C)NC(=O)C1CCC2(CCN(Cc3cnn(C)c3)CC2)CO1` (configuration not stated), for which the INHIBITION is given as -63.9%. The figure for `Cn1ccnc1CN1CCN(CCOc2cccc(C#N)c2)CC1` is -53.6%; for `CN(Cc1ccc(F)cc1)S(=O)(=O)N1CCOCC1` it is -118%; for `COCCN(CC1CCCN(C2Cc3ccccc3C2)C1)C(=O)COC` (configuration not stated) it is 39.5%. On to `Cc1nc(N)sc1C(=O)N[C@H]1CN(CCO)C[C@@H]1C1CC1`, for which the INHIBITION was -82.2%. As to `COCCN1C[C@@H]2CN(c3ncc(F)cn3)C[C@@H]2C1=O`, the INHIBITION stood at -65.7%. `CC(NCc1cccnc1)c1ccc(OCC(=O)NC2CC2)cc1` (configuration not stated): the INHIBITION was -107%.

`COc1cc(Oc2cnc3ccccc3n2)ccc1CN1CCCC1`: the INHIBITION is given as 59%. Then `Cc1cccc(CN2CCCC2c2cncc(Nc3nncs3)n2)c1` (configuration not stated), with 52.5%; and `COc1ccccc1C(C)(C)NCc1ccco1`, with 65.7%; and `c1csc(-c2noc(CNCCn3cccn3)n2)c1`, with -114%. The figure for `Oc1cc(C2CCCCN2CC2CC2)nc(-c2ccncc2)n1` (configuration not stated) is -48.7%; for `O=C(NCC1(Sc2ccccc2)CC1)c1ccc(=O)[nH]n1` it is -22.5%; for `Cc1ccc(-c2cc(C(F)(F)F)nc(N3CCOCC3)n2)s1` it is -17.2%. For `Cc1nccc(-c2cccc(-c3ccn(CC4CCNC4)n3)c2)n1` (configuration not stated), the INHIBITION was -137%.
